Results filed as inconclusive are left out. Calls of active or inactive are those of the source. The call rests on the fitted dose curve; in most records, active means well fitted inhibition curve with a large enough effect; inconclusive means small, poorly fitted or top-dose-only effect; inactive means flat fitted curve, though single readings scatter.
Assays:
Experiment in all cases: Cytotoxic Profiling of Annotated Libraries Using Quantitative High-Throughput Screening (AID 1296008); further: nearly all actives have a fitted effect of over 60% in size
Conditions in all cases: Five cell lines viability, CellTiter-Glo ATP luminescence, 48-72 h; max response: active compounds read low
CRL-7250 = normal cell line; tested on: CRL-7250
In short: (§1)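 Cells exposed to compounds for 48 or 72 hr at 37 degrees Celsius. Viability read as ATP-coupled luminescence with CellTiter-Glo after 10 min at room temperature.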

HEK293 = tested on: HEK293
In short: as §1

HaCat = tested on: HaCat
In short: as §1

KB-3-1 = tested on: KB-3-1
In short: as §1

NIH3T3 = tested on: NIH3T3
In short: as §1

Measured: max response
On the % scale 0 is the no-effect control and ±100 the full control effect.

COc1c2c(c(C)c3c1C(=O)OC3)OC1(C)CC(O)C34OC(OC)(CC(O)C3(C)C1C2)OC4(C)C (stereo not given)
inactive: CRL-7250 0.784% | HEK293 -15.9% | HaCat | KB-3-1 4.03% | NIH3T3 1.57%

C=CCc1cc(OC)c(OC(C)C(O)c2ccc(O)c(OC)c2)c(OC)c1 (stereo not given)
inactive: CRL-7250 -6.23% | HEK293 0.874% | HaCat | KB-3-1 -7.75% | NIH3T3 -6.43%

C=C1C(OC(C)=O)CCC2(C)CCC(C(C)(C)O)CC12 (stereo not given)
inactive: CRL-7250 -5.46% | HEK293 -1.52% | HaCat -5.19% | KB-3-1 1.41% | NIH3T3

CC1=CC(=O)CC(C)(C)[C@@]1(O)/C=C/C(C)O[C@@H]1O[C@H](CO)[C@@H](O)[C@H](O)[C@H]1O (stereo not given in full)
inactive: CRL-7250 -4.8% | HEK293 -13.1% | HaCat | KB-3-1 | NIH3T3

COc1cccc(OC)c1-c1cc(C(=O)N[C@@H](CC(C)C)C(=O)O)nn1-c1ccnc2cc(Cl)ccc12
inactive: CRL-7250 | HEK293 -1.22% | HaCat | KB-3-1 | NIH3T3

Cc1ccccc1NC(=O)Nc1ccc(CN2C(=O)N([C@@H](CC(C)C)C(=O)N[C@@H](CC(=O)O)c3ccccc3)C(=O)C2(C)C)cc1
inactive: CRL-7250 -13.5% | HEK293 | HaCat 3.16% | KB-3-1 | NIH3T3 -0.819%

CC(O)CCc1ccc(O[C@@H]2O[C@H](CO)[C@@H](O)[C@H](O)[C@H]2O)cc1 (stereo not given in full)
inactive: CRL-7250 0.631% | HEK293 3.66% | HaCat | KB-3-1 2.69% | NIH3T3 -0.367%

CC[C@H](C)[C@H](NC(=O)[C@H](Cc1ccc(O)cc1)NC(=O)[C@@H](N)C(C)C)C(=O)N[C@@H](Cc1cnc[nH]1)C(=O)N1CCC[C@H]1C(=O)N[C@@H](Cc1ccccc1)C(=O)O
inactive: CRL-7250 | HEK293 0.716% | HaCat | KB-3-1 | NIH3T3

O=C(/C=C/c1ccc(O)c(O)c1)O[C@H]1[C@H](OC2CCCCC2O)O[C@H](CO)[C@@H](O)[C@@H]1O (stereo not given in full)
inactive: CRL-7250 -3.22% | HEK293 -0.453% | HaCat -16.7% | KB-3-1 -3.21% | NIH3T3

C=C1CC/C=C(/C(=O)O)CCC2C1CC2(C)C (stereo not given)
inactive: CRL-7250 -2.67% | HEK293 -4.76% | HaCat | KB-3-1 4.31% | NIH3T3

COC(=O)CCC1(C)C(C(C)(C)O)C(O)CC2(C)Oc3c(C)c4c(c(OC)c3CC21)C(=O)OC4 (stereo not given)
inactive: CRL-7250 -9.47% | HEK293 | HaCat -0.542% | KB-3-1 5% | NIH3T3 -1.25%

O=C(/C=C/c1ccc(O)cc1)OC[C@H]1O[C@H](O[C@@]2(CO)O[C@@H](CO)[C@H](O)[C@H]2O)[C@H](O)[C@@H](O)[C@@H]1O
inactive: CRL-7250 | HEK293 | HaCat 1.8% | KB-3-1 | NIH3T3 -0.438%

COc1cc(C2OCC3(O)C(c4ccc(O[C@@H]5O[C@H](CO)[C@@H](O)[C@H](O)[C@H]5O)c(OC)c4)OCC23O)ccc1O (stereo not given in full)
inactive: CRL-7250 | HEK293 -0.768% | HaCat | KB-3-1 7.65% | NIH3T3

C=C1C(O)CC2C(C(=O)O)=COC(O[C@@H]3O[C@H](COC(=O)c4ccc(O)cc4)[C@@H](O)[C@H](O)[C@H]3O)C12 (stereo not given in full)
inactive: CRL-7250 | HEK293 -1.77% | HaCat 2.09% | KB-3-1 | NIH3T3

C=C1CC2C(C)(CCC(=O)O)C(C(C)(C)O)CCC2(C)C2(C(=O)OC)C(=O)C(C)(O)C(=O)C12C (stereo not given)
inactive: CRL-7250 -12.5% | HEK293 -13.4% | HaCat | KB-3-1 1.2% | NIH3T3 0.874%

CC1CC(=O)[C@]2(O)C(C(=O)OCCc3ccc(O)c(O)c3)=CO[C@@H](O[C@@H]3O[C@H](CO)[C@@H](O)[C@H](O)[C@H]3O)[C@H]12 (stereo not given in full)
inactive: CRL-7250 4.18% | HEK293 -8.88% | HaCat | KB-3-1 8.6% | NIH3T3 0.72%

CC12CC34CC(O)C5C(CO)(CO)CC(=O)CC5(C)C3CC1C2C4 (stereo not given)
inactive: CRL-7250 -4.91% | HEK293 -0.711% | HaCat | KB-3-1 0.93% | NIH3T3 2.14%

C=CC(C)(O)CC/C=C(\C)C(=O)O[C@@H]1[C@@H](O)[C@H](OC(C)(C=C)CC/C=C(\C)C(=O)O)O[C@H](CO)[C@H]1OC(=O)/C(C)=C/CCC(C)(O)C=C (stereo not given in full)
inactive: CRL-7250 | HEK293 -0.372% | HaCat -21.2% | KB-3-1 | NIH3T3

COc1ccc(-c2ccn(CC[C@](C)(C(=O)NO)S(C)(=O)=O)c(=O)c2)c(F)c1
inactive: CRL-7250 2.02% | HEK293 -10.7% | HaCat | KB-3-1 | NIH3T3 3.1%

CC1(C)C[C@H](O)C[C@@]2(C)[C@H]1[C@H](O)C=C1COC(=O)[C@@]12O
inactive: CRL-7250 | HEK293 2.99% | HaCat | KB-3-1 | NIH3T3

C/C(=C\C(=O)C[C@@]12C(=O)O[C@]3(C)CC[C@H]1C[C@H]23)C(N)=O
inactive: CRL-7250 -61.5% | HEK293 -18.5% | HaCat | KB-3-1 | NIH3T3

COC(=O)C1C(c2ccc(O)cc2)C(C(=O)O)C1c1ccc(O)cc1 (stereo not given)
inactive: CRL-7250 -7.64% | HEK293 -2.14% | HaCat | KB-3-1 7.92% | NIH3T3 -3.05%

CC1OC(OC2C(OC3C(O[C@H]4CC[C@@]5(C)C(CC[C@]6(C)C5CC=C5C7CC(C)(C)CC(O)[C@]7(C)CC[C@]56C)C4(C)C)OC(C(=O)O)C(O)C3O)OCC(O)C2O)C(O)C(O)C1O (stereo not given in full)
inactive: CRL-7250 | HEK293 4.82% | HaCat -11.3% | KB-3-1 9.21% | NIH3T3

O=C(OCC1=CC(Cl)C(O)C(OC(=O)c2ccccc2)C1O)c1ccccc1 (stereo not given)
inactive: CRL-7250 2.93% | HEK293 -7.58% | HaCat | KB-3-1 | NIH3T3 1.71%

C=C1CC/C=C(/CO)C(=O)C[C@@H]2[C@@H]1C[C@@]2(C)COC(C)=O
inactive: CRL-7250 | HEK293 -4.3% | HaCat | KB-3-1 5.17% | NIH3T3

Nc1ccc(-n2nc(C(F)(F)F)cc2C(F)(F)F)cc1
inactive: CRL-7250 1.57% | HEK293 -3.16% | HaCat | KB-3-1 7.09% | NIH3T3

N#Cc1cccc(-c2nc(-c3cccnc3)no2)c1
inactive: CRL-7250 -3.07% | HEK293 -8.6% | HaCat | KB-3-1 | NIH3T3

C[C@@H]1O[C@@H](OC[C@H]2O[C@@H](OCc3ccccc3)[C@H](O)[C@@H](O)[C@@H]2O)[C@H](O)[C@H](O)[C@H]1O
inactive: CRL-7250 | HEK293 -5.01% | HaCat | KB-3-1 -7.21% | NIH3T3 0.0365%

C[C@]1(OC(=O)/C=C/c2ccc(O)cc2)C[C@@H](O)[C@]2(O)C=CO[C@@H](O[C@@H]3O[C@H](CO)[C@@H](O)[C@H](O)[C@H]3O)C12 (stereo not given in full)
inactive: CRL-7250 4.79% | HEK293 -2.23% | HaCat | KB-3-1 6.86% | NIH3T3

C=C(C)C1CCC2(C(=O)OC3OC(COC4OC(CO)C(O)C(O)C4O)C(OC4OC(C)C(O)C(O)C4O)C(O)C3O)CCC3(C(=O)O)C(CCC4C5(C)CCC(=O)C(C)(C)C5CCC43C)C12 (stereo not given)
inactive: CRL-7250 -1.47% | HEK293 -21.3% | HaCat | KB-3-1 1.44% | NIH3T3

CC1CCC2(C)CCC3(C)C(=CCC4C5(C)CCC(O)C(C)(C(=O)O)C5CCC43C)C2C1C (stereo not given)
inactive: CRL-7250 | HEK293 -6.34% | HaCat | KB-3-1 8.86% | NIH3T3 4.66%

C[C@H]1CCN2C[C@]34C[C@@]5(C(=O)Nc6c5ccc5c6OC=CC(C)(C)O5)C(C)(C)C3C[C@]12C(=O)N4C (stereo not given in full)
inactive: CRL-7250 | HEK293 -13.2% | HaCat | KB-3-1 -2.39% | NIH3T3 3.63%

CC1=C2CC(=O)C(C)CC/C=C(\C)CC2OC1=O (stereo not given)
inactive: CRL-7250 | HEK293 -1.49% | HaCat | KB-3-1 1.48% | NIH3T3 2.98%

Cc1cn(C[C@H](N)C(=O)O)c(=O)n(Cc2ccsc2C(=O)O)c1=O
inactive: CRL-7250 -3.54% | HEK293 -7.52% | HaCat | KB-3-1 | NIH3T3 4.32%

CC/C=C\[C@H](O)[C@H](O)C1=C(C)C(=O)[C@]2(O1)C(=O)N[C@@](O)(C(=O)c1ccccc1)[C@@H]2O
inactive: CRL-7250 | HEK293 2.91% | HaCat -6.31% | KB-3-1 | NIH3T3

O=C(/C=C/c1ccccc1)OC[C@H]1O[C@@H](OC(=O)c2cc(O)c(O)c(O)c2)[C@H](O)[C@@H](O)[C@@H]1O
inactive: CRL-7250 | HEK293 4.27% | HaCat | KB-3-1 6.66% | NIH3T3 3.75%

CC1(O)CCC2C(C3C1CCC3(C)O)C2(C)C (stereo not given)
inactive: CRL-7250 3.06% | HEK293 0.939% | HaCat 2.93% | KB-3-1 7.36% | NIH3T3

O=C(C[C@@H]1C(C(=O)O)=CO[C@@H](O[C@@H]2O[C@H](CO)[C@@H](O)[C@H](O)[C@H]2O)/C1=C\CO)OCCc1ccc(O)cc1
inactive: CRL-7250 1.31% | HEK293 1.44% | HaCat -0.66% | KB-3-1 | NIH3T3

O=C(/C=C/c1ccc(O)cc1)O[C@H]1[C@H](OC2CCCCC2O)O[C@H](CO)[C@@H](O)[C@@H]1O (stereo not given in full)
inactive: CRL-7250 -2.64% | HEK293 2.98% | HaCat | KB-3-1 5.56% | NIH3T3

CC(C)(Oc1ccc(-c2nc3cc(Cl)ccc3s2)cc1)C(=O)O
inactive: CRL-7250 | HEK293 -8.75% | HaCat | KB-3-1 5.1% | NIH3T3

COc1cc2c(c(O)c1OC/C=C(\C)CC/C=C(/C)CCC=C(C)C)CN(C(CCC(=O)O)C(=O)O)C2=O (stereo not given)
inactive: CRL-7250 | HEK293 2.31% | HaCat | KB-3-1 3.38% | NIH3T3 -3.47%

Reference: PubChem BioAssay (NCATS)
